# Measured values taken from PubChem BioAssay (NCI).
# “And” between values parts separate entries of the source, which are not always exact repeats. Equal values may be shown once. The panel holds about 79,000 compounds, 15% with a hit somewhere; the sample as a whole holds those more often. A structure can be active in one record and inactive in another. The source made the active and inactive calls. Cut-off read from the data, not from the text of the source: active = growth inhibition above about 70%; inactive = the rest.
# Assay: NCI Yeast Anticancer Drug Screen. Data for the bub3 strain (AID 167)
# Details: S. cerevisiae bub3 mutant strain, stronger effect = higher value
# Procedure: Growth inhibition of yeast strains with defined genetic alterations is measured as a screen for potential anti-cancer activity. Selected strains with alterations in DNA damage repair or cell cycle control were exposed to compounds and growth inhibition was measured relative to vehicle treated controls. The strain used in this assay is bub3
# [1] = at 5.0 µM (retest, dose inferred, filed as 0.5)
# [2] = at 50.0 µM (retest, dose inferred, filed as 5.0)
Structure (SMILES),growth inhibition (at 1.2 µM),growth inhibition (at 3.7 µM),growth inhibition [1],growth inhibition (at 11.0 µM),growth inhibition (at 33.0 µM),growth inhibition [2],growth inhibition (at 50.0 µM),growth inhibition (at 100.0 µM)
COc1cc(C(C)(C)C)cc(OC)c1C(O)(c1c(OC)cc(C(C)(C)C)cc1OC)c1c(OC)cc(C(C)(C)C)cc1OC,-25% (inactive),44% (inactive),76% (active),92% (active),94% (active),96% (active),75.8% (active),85% (active)
CC1=Cc2ccc(C)cc2C(=O)C1=O,0% (inactive),-3% (inactive),36% (inactive),2% (inactive),44% (inactive),99% (active),99.3% (active),99% (active)
CN(Cc1cccc2ccccc12)Cc1cccc2ccccc12,-2% (inactive),1% (inactive),-12% (inactive),-25% (inactive),6% (inactive),87% (active),73.7% (active),2% (inactive)
CCc1nc2ccc(N=Nc3c(O)ccc4ccccc34)cc2[nH]1,-3% (inactive),-11% (inactive),-9% (inactive),-18% (inactive),13% (inactive),92% (active),92.2% (active),95% (active)
COc1ccc2[nH]c3c(C)c4cc[n+](C)cc4c(C)c3c2c1,18% (inactive) and 8% (inactive),30% (inactive) and 22% (inactive),19% (inactive) and 2% (inactive),28% (inactive) and 23% (inactive),33% (inactive) and 32% (inactive),50% (inactive) and 20% (inactive),22.9% (inactive) and 34.1% (inactive),30% (inactive) and 79% (active)
